# Data as given in PMC5540273 (PLoS ONE, 2017).
# Tested on: PAK1
# Conditions: concentration: 1 μM, replicates: in singlicate; n = 1
# 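Also: KINOMEscan kinase panel screen.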
row,Structure (SMILES),%Inh
1,COc1cc2ncn(-c3cc(OCC4CCCO4)c(C(N)=O)s3)c2cc1OC (stereo not drawn) [GSK204607],0%
2,COc1ccccc1-c1ccc2c(NC(=O)C3CC3)n[nH]c2n1 [SB-711239],5%
3,Cc1cccc(-c2cc(Nc3ccncc3)c3ccccc3n2)n1 [GSK223675],6%
4,COc1ccc(Nc2nccc(-c3cccc(NC(=O)c4cc5cc(F)ccc5[nH]4)c3)n2)cc1 [GSK1229782],36%
5,COc1ccc(Nc2nccc(NCCNC(=O)Nc3ccccc3F)n2)cc1 [GSK1379901],0%
6,NC(=O)c1nnc2ccccc2c1N,0%
7,CC(C)(C)c1ccc(C(=O)Nc2cn3cc(Cl)ccc3n2)cc1,0%
8,COc1cccc(NC(=O)NC2CCN(c3ccnc(Nc4ccc(F)cc4)n3)C2)c1 (stereo not drawn) [GSK1379721],0%
9,Cc1ccc(-c2cc(-c3c[nH]nc3-c3ccccn3)ccn2)cc1 [GW684088],14%
10,Cc1cc(N2Cc3ccccc3C2)nc(Nc2ccc(S(=O)(=O)N3CCOCC3)cc2)n1.Cl [GSK1669917],8%
11,CC(C)(C)c1ccc(C(=O)Nc2cn3cc(-c4cccnc4)ccc3n2)cc1,36%
12,Cc1ccccc1-n1cnc2c(N)ncnc21 [SKF-97510],15%
13,Fc1cccc(COc2nnc(-c3ccc4c(c3)CCO4)o2)c1,27%
14,Cc1ccc(C(=O)Nc2ccc(Nc3ccnc4cc(-c5ccccn5)ccc34)cc2O)cc1.Cl [GW440146],12%
15,CS(=O)(=O)c1ccc(-c2c(-c3ncn[nH]3)sc(N3CCOCC3)c2C#N)cc1,2%
